Experimental findings from PubChem BioAssay (EPA / NIEHS) are described below.

Records with an inconclusive call do not appear. Calls of active or inactive are those of the source. How the source made its calls: active means hit-call score of the fitted dose curve at least 0.9, where 1 is the maximum; inconclusive means response in the unintended direction; inactive means score below 0.9.

Chain of human Thromboxane A2 Receptor (TXA2), TBXA2R (gene 6915) (P21731 whole entry, looked up): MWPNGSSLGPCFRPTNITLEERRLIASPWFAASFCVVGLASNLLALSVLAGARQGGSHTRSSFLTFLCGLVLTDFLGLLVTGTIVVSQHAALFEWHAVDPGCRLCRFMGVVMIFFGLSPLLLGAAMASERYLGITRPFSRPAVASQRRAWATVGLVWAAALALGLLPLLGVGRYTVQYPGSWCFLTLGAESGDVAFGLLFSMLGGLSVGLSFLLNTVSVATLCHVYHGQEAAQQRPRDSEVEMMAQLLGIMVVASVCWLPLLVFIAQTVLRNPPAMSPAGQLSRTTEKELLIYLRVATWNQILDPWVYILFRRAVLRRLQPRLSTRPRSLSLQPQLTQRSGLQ
Chain of D(1A) dopamine receptor (Homo sapiens) (P21728 whole entry, looked up): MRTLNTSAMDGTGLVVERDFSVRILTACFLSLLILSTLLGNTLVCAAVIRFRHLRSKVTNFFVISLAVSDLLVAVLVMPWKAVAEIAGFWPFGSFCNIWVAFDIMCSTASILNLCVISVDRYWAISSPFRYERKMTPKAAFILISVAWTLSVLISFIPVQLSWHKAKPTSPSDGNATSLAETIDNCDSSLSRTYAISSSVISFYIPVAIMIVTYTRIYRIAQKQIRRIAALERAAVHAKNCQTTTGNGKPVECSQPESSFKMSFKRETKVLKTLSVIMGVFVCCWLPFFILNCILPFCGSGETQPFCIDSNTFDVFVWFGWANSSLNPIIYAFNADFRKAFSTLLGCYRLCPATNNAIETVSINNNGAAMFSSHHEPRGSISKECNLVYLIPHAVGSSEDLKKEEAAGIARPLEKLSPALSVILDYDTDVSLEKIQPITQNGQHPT
Chain of guinea pig Opioid, Kappa 1 Receptor (OpiateK), OPRK1 (gene 100135587) (P41144 whole entry, looked up): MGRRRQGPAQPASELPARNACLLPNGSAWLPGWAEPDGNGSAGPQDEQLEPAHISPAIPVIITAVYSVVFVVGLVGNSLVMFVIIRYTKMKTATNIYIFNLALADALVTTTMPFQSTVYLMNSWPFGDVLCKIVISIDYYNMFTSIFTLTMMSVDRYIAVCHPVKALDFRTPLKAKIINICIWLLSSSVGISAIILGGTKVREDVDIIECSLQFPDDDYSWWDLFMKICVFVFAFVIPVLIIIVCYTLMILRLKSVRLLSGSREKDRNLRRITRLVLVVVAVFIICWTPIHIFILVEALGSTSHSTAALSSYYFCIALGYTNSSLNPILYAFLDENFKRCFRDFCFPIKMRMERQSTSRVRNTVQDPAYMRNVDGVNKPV
Chain of human Opioid Receptor Mu (Opiate Mu), OPRM1 (gene 4988) (P35372 whole entry, looked up): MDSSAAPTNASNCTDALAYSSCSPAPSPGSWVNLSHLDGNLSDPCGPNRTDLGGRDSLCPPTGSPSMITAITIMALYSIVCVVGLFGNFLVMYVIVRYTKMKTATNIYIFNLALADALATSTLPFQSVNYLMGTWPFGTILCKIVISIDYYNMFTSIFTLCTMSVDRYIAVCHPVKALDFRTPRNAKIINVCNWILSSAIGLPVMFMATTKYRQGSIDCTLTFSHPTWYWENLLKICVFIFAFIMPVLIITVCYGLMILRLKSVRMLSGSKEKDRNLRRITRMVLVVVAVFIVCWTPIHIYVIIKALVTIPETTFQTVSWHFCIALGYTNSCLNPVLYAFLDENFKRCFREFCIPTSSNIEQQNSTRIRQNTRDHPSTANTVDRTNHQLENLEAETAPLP
Chain of human Adenosine A2a Receptor (AdoRA2a), ADORA2A (gene 135) (P29274 whole entry, looked up): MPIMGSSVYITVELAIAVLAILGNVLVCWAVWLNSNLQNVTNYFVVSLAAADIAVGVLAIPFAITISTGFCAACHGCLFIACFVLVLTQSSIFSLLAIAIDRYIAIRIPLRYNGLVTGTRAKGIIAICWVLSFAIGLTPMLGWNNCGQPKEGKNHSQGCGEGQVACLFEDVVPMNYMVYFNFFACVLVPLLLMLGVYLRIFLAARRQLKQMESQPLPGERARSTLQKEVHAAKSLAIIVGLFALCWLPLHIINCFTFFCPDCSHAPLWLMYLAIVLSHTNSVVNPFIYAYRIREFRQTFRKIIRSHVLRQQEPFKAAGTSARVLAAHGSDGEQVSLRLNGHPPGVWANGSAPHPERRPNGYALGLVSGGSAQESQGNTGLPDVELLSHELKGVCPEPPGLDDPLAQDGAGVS

One test has as its target guinea pig Opioid, Kappa 1 Receptor (OpiateK), OPRK1 (gene 100135587) (UniProt P41144). The test is described as follows: NVS_GPCR_gOpiateK: NovaScreen (NVS) G Protein-Coupled Receptor Assay for guinea pig Opioid, Kappa 1 Receptor (OpiateK) (AID 2283252).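 Further: active means reduced radioligand binding relative to DMSO.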 An outline of the steps: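 Guinea pig cerebellar membranes were incubated with a radioligand for 2 h after compound addition; bound radioactivity was read by filter-based scintillation counting. Loss of specific binding relative to DMSO baseline defined activity; primary screen at 25 uM in duplicate.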
As for `O=P(c1ccccc1)(c1ccccc1)c1ccccc1`, the concentration at half-maximal activity (AC50) (commonly the midpoint of the concentration-response curve, whichever way the signal moves) is 11.4 µM (active).
The same measure, in the same setting: the value for `O=C=NC1CCC(CC2CCC(N=C=O)CC2)CC1` (stereo not drawn) was 29.3 µM (active).
For `CC1COc2ccccc2N1C(=O)C(Cl)Cl` (stereo not drawn), the compound was classed as inactive.

The target in the next test is human Adenosine A2a Receptor (AdoRA2a), ADORA2A (gene 135) (UniProt P29274). Nature of the test: NVS_GPCR_hAdoRA2a: NovaScreen (NVS) G Protein-Coupled Receptor Assay for human Adenosine A2a Receptor (AdoRA2a) (AID 2283256). The essentials:
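Radioligand displacement on HEK293-derived membrane protein, cell-free; filter-based scintillation counting 1.5 hours after dosing, loss of signal vs DMSO. Single-point duplicate screen at 25 uM, actives retested in concentration series.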
As for `Nc1cc([N+](=O)[O-])ccc1Cl`, the outcome was inactive.
Same read-out and setting: under `NC(=O)c1ccccc1Cl` stands “inactive”.
On to `O=C(O)C[C@H](O)C[C@H](O)/C=C/c1c(C2CC2)nc2ccccc2c1-c1ccc(F)cc1`, for which the outcome was inactive.

Another test deals with D(1A) dopamine receptor (Homo sapiens) (UniProt P21728). The test is described as follows: NVS_GPCR_hDRD1: NovaScreen (NVS) G Protein-Coupled Receptor Assay for human Dopamine Receptor D1 (DRD1) (AID 2283269). An outline of the steps:
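HEK293-derived receptor preparation; radioligand competitive displacement; 1 h; filtration + scintillation counting. DMSO = negative control/baseline. Primary: 25 uM, duplicate; secondary: concentration–response for actives.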
With `CCn1c2ccccc2c2cc(N)ccc21`, the AC50 is 38.5 µM (active).
On to `CC(C)c1ccc(C(C)C)cc1`, for which the result was inactive.
`CCCCNC(=O)NS(=O)(=O)c1ccc(C)cc1`: the call was inactive.
For `c1ccc2sc(SN(C3CCCCC3)C3CCCCC3)nc2c1`, the result was inactive.
Still for that read-out and setting: the value for `Cc1ccc2n[nH]nc2c1` was “inactive”.
`O=C1OC2(c3cc(Br)c(O)c(Br)c3Oc3c2cc(Br)c(O)c3Br)c2c(Cl)c(Cl)c(Cl)c(Cl)c21`: the AC50 was 0.423 µM (active).

A further test deals with Muscarinic acetylcholine receptor M2 (Homo sapiens) (UniProt P08172). The test is described as follows: NVS_GPCR_hM2: NovaScreen (NVS) G Protein-Coupled Receptor Assay for human Muscarinic, M2 Receptor (AID 2283273). An outline of the steps: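 Cell-free radioligand binding using membranes from CHO cells expressing the receptor; filter-based scintillation counting after 1 hour of compound exposure. Loss of specific binding relative to DMSO baseline; primary screen at 25 uM in duplicate, actives then run in concentration series.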
Chain of Muscarinic acetylcholine receptor M2 (Homo sapiens) (P08172 whole entry, looked up): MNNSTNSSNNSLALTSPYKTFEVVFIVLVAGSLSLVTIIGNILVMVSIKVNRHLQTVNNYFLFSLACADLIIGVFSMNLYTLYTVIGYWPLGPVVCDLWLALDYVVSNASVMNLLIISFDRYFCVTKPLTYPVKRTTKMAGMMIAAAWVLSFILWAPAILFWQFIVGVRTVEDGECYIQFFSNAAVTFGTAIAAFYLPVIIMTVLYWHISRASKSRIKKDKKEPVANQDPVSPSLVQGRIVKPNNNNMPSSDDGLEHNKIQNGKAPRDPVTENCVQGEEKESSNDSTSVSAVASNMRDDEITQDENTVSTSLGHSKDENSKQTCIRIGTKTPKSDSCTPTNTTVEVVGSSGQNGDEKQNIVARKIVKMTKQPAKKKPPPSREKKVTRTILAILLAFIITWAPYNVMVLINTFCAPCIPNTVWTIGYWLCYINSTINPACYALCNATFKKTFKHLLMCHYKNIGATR
For `CC(C)(CO)[N+](=O)[O-]`, the outcome was inactive.
As to `O=C=NC1CCC(CC2CCC(N=C=O)CC2)CC1` (stereo not drawn), the AC50 is 9.37 µM (active).
Consider `COC(=O)OC`, for which the compound was classed as inactive.
For `Nc1cc(N)cc(C(=O)O)c1`, the AC50 was 38.1 µM (active).
Consider `CNC[C@H](O)c1cccc(O)c1`, for which the concentration at half-maximal activity (AC50) was 29.7 µM (active).
The same measure, in the same setting: the value for `CN(CCOc1ccc(CC2SC(=O)NC2=O)cc1)c1ccccn1` (stereo not drawn) was 13.2 µM (active).

In a further test the target is human Neurokinin, NK2 Receptor, TACR2 (gene 6865) (UniProt P21452). Nature of the test: NVS_GPCR_hNK2: NovaScreen (NVS) G Protein-Coupled Receptor Assay for human Neurokinin, NK2 Receptor (AID 2283278).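 Further: actives reduce bound radioligand signal relative to DMSO baseline.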 An outline of the steps: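 Filter-based scintillation counting measured radioligand bound to receptor extracted from CHO cells, 4 hours after compound addition. Chemicals screened first at 25 uM in duplicate, with actives retested in concentration series relative to DMSO.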
Chain of human Neurokinin, NK2 Receptor, TACR2 (gene 6865) (P21452 whole entry, looked up): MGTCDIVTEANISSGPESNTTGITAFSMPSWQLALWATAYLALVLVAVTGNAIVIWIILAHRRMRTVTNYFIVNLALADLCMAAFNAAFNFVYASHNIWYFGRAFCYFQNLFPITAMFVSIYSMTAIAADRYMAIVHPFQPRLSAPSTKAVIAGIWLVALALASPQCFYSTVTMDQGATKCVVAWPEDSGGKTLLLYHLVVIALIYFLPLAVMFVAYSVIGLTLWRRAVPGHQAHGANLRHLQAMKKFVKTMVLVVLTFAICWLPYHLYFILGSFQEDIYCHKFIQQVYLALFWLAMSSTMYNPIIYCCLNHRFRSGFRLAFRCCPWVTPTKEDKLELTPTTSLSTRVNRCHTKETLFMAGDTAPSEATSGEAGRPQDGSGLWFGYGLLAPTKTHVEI
For `O=C=NC1CCC(CC2CCC(N=C=O)CC2)CC1` (stereo not drawn), the result was inactive.
Take `S=C(S)NCCNC(=S)S`: the half-maximal activity concentration (AC50) was 3.54 µM (active).
The same measure, in the same setting: under `O=C1OC2(c3cc(Br)c(O)c(Br)c3Oc3c2cc(Br)c(O)c3Br)c2c(Cl)c(Cl)c(Cl)c(Cl)c21` stands 1.27 µM (active).

The next test has as its target human Thromboxane A2 Receptor (TXA2), TBXA2R (gene 6915) (UniProt P21731). Nature of the test: NVS_GPCR_hTXA2: NovaScreen (NVS) G Protein-Coupled Receptor Assay for human Thromboxane A2 Receptor (TXA2) (AID 2283282).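 Further: actives reduce bound radioligand signal relative to DMSO baseline.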 An outline of the steps:
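Human platelet-derived receptor preparation incubated with test chemical and radiolabelled ligand for 1 hour, cell-free. Bound label was separated by filtration and counted; displacement relative to DMSO controls gave activity, screened at 25 uM, then titrated.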
For `CCCCCCCCCC=O`, the compound was called inactive.
Still for that read-out and setting: under `O=C1CCc2ccccc2O1` stands “inactive”.
With `BrC1CCC(Br)C(Br)CCC(Br)C(Br)CCC1Br` (stereo not drawn), the concentration at half-maximal activity (AC50) was 11.1 µM (active).
For `CCCCCCCCC=O`, the compound was called inactive.
Consider `CCCCOCCOCCOCCOCCO`, for which the result was inactive.
For the compound `CN(CCOc1ccc(CC2SC(=O)NC2=O)cc1)c1ccccn1` (stereo not drawn), the AC50 was 1.45 µM (active).

A further test concerns the target human Opioid Receptor Mu (Opiate Mu), OPRM1 (gene 4988) (UniProt P35372). The test is described as follows: NVS_GPCR_hOpiate_mu: NovaScreen (NVS) G Protein-Coupled Receptor Assay for human Opioid Receptor Mu (Opiate Mu) (AID 2283290).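 Further: hits lower bound tracer signal versus DMSO meaning displacement of the ligand.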 The essentials:
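CHO-derived receptor protein, cell-free; radioligand displacement, filtration + scintillation counting, read at 2.5 h. DMSO = negative control/baseline. Primary: 25 uM single conc, duplicate; secondary: concentration series.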
Take `Nc1cc([N+](=O)[O-])ccc1Cl`: the outcome was inactive.
For `CCc1c(C)cc(N)c(CC)c1N`, the AC50 is 13 µM (active).
For `Cc1ccc2sc3cccc(C)c3c2c1`, the compound was called inactive.
On to `CCCOCC(C)O` (stereo not drawn), for which the AC50 was 14.8 µM (active).
On the same count and under the same terms, the value for `COc1cc2ncnc(Nc3cccc(Cl)c3)c2cc1OC` was 4.36 µM (active).
Take `O=C1OC2(c3cc(Br)c(O)c(Br)c3Oc3c2cc(Br)c(O)c3Br)c2c(Cl)c(Cl)c(Cl)c(Cl)c21`: the AC50 was 0.0961 µM (active).
